Screening data: PubChem, National Center for Advancing Translational Sciences (NCATS)
Hits are enriched below; roughly 19% of the tested compounds scored in any of these assays.
Lassa entry inh: inhibitors of Lassa virus binding or cell entry; Lassa virus pseudotype entry inhibition, cell reporter; Potency, µM (doses to about 37.9 µM), for inactives: at the highest dose activity change, negative = inhibition, hits mostly inhibitors; actives 1.2% (n = 300,000); calls by dose curve; tested in HEK293 cells; further: potency means the concentration at half of the fitted maximal effect; on the % scale 0 is the no-effect control and ±100 the full control effect; nearly all actives have a fitted effect of over 50% in size
Shiga inhibitor: blocks Shiga toxin action in Vero cells; Vero cells, Shiga toxin protein synthesis inhibition reporter; inhibition, % at 38.7 µM; actives 9.2% (n = 290,000); in the data active means inhibition mostly above about 28%, no sharp cut-off; inactive means mostly below about 43%; further: 0% is about no effect
Marburg entry inh: inhibitors of Marburg virus binding or cell entry; Potency, µM (highest dose often 37.8 µM), for inactives: at the top dose activity change, negative = inhibition, most hits filed as inhibitors; AID 540276; actives 1.8% (n = 300,000); Marburg virus pseudotyped entry inhibition, cell reporter; calls by dose curve; tested in HEK293 cells; further: potency means the concentration at half of the fitted maximal effect; on the % scale 0 is the no-effect control and ±100 the full control effect
Pf growth 48h: P. falciparum growth inhibition at 48 hours (one generation); actives 5.9% (n = 310,000); P. falciparum luciferase growth in erythrocytes, 48 h; Potency, µM (series often up to 28.7 µM), without a hit: top-dose activity change, negative = inhibition, most hits filed as inhibitors; further: potency means the concentration at half of the fitted maximal effect; on the % scale 0 is the no-effect control and ±100 the full control effect
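Luminescence readout; reporter = integrated firefly luciferase in P. falciparum. RBC culture at 2% hematocrit, 0.1% parasitemia final, 37 C/5% CO2; decreased signal taken as growth inhibition.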
Pf growth 96h: P. falciparum growth inhibition at 96 hours. P. falciparum luciferase reporter growth, 96 h. Potency, µM (titrated, usually from 28.7 µM), for inactives: at the highest dose activity change, negative = inhibition, usual class: inhibitors. actives 6.9% (n = 320,000). AID 504834; further: potency means the concentration at half of the fitted maximal effect; on the % scale 0 is the no-effect control and ±100 the full control effect
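Luminescence readout: decreased luciferase signal marks inhibited growth of reporter-expressing P. falciparum in infected red cells (2% hematocrit, 0.05% parasitemia final), exposed to compound two generations (96 h, 37 C, 5% CO2).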
CHX counter: affects cycloheximide protein synthesis inhibition readout, counter-screen | cell reporter, cycloheximide protein synthesis inhibition counterscreen | max response, % | actives 12% (n = 300,000) | AID 2314; in the data active means max response mostly above about 13%, no sharp cut-off; inactive means mostly below about 14%; further: read at 38.3 µM for the half of the compounds with a filed dose; 0% is about no effect
Active calls of the source: *; ? = inconclusive; . = not tested or not shown; + = active, no number; [ ] = remark or other dose. Unless noted, the call rests on the fitted dose curve; in most records, active means well fitted inhibition curve with a large enough effect; inconclusive means small, poorly fitted or top-dose-only effect, or another doubt; inactive means no such curve, though single readings can be large or run the other way.

SMILES | Lassa entry inh | Shiga inhibitor | Marburg entry inh | Pf growth 48h | Pf growth 96h | CHX counter
COc1cc(C(=O)Nc2ccc(-c3nc4ccccc4o3)c(O)c2)cc(OC)c1OC | 4.1%[46.1 µM] | . | . | . | . | .
C=C[C@@]1(C)C[C@H](OC(=O)CSC(C)(C)CNC(=O)[C@@H](N)C(C)C)[C@@]2(C)C(C)CC[C@@]3(CCC(=O)[C@@H]32)[C@H](C)[C@H]1O (stereo partly specified) | . | . | . | 1.07µM* | -17.5% | .
COc1ccc(OCC(=O)Nc2cccc(OC)c2)cc1 | 0.0% | 103.2* | ? | 101.8% | ? | 42.3*
COc1ccccc1N1C(=O)c2ccc(C(=O)Nc3ccccc3O)cc2C1=O | . | 19.1 | . | 0.7% | -4.0% | 11.2*
Cc1cc(-n2c(C)cc(C(=O)CSc3nc(N)cc(=O)[nH]3)c2C)no1 | . | -0.4 | . | -7.0% | ? | -0.4
CCCNC(=O)NC(=O)CSc1nc2ccccc2c(=O)n1Cc1ccncc1 | 3.5% | -0.2 | -6.0% | ? | 13.1µM* | 0.9
O=C(CC1NCCc2ccccc21)Nc1ccccc1 (stereo unspecified) | 10.7% | 35.1* | 1.1%[46.1 µM] | 44.9% | 29.6% | 23.9*
Cc1sc2nc(C3CC3)nc(N3CCN(C(=O)c4ccccc4F)CC3)c2c1C | ? | -2.9 | ? | ? | 48.3% | -3.7
O=C(NCc1ccccc1)c1cncc(Br)c1 | 13.7% | 3.1 | -9.9% | 22.4% | 52.0% | 12.6
Cc1c(CN2CCC(CO)(Cc3cccc(C(F)(F)F)c3)CC2)c2ccccc2n1C | ? | -15.4 | ? | 3.7µM* | ? | -4.8
COc1cccc(-n2nnc3c(=O)n(Cc4ccc(C)cc4)cnc32)c1 | 4.11µM* | -26.2 | ? | -21.3% | 5.2% | -1.5
Cc1noc(C)c1COC(=O)c1ccc(S(=O)(=O)NCc2ccco2)cc1 | -15.5% | 56.5 | -3.2%[46.1 µM] | -3.1% | ? | 16.4*
CC(=O)N1CC(C)Oc2ccc(S(=O)(=O)NC(CC(=O)O)c3ccccc3C)cc21 (stereo unspecified) | . | -9.3 | . | 18.9% | 144.4% | 4.4
CC1=CC(C)C(/C=N/N=C(N)N)C(C)C1 (stereo unspecified) | ? | -6.6 | ? | 11.7µM* | 2.94µM* | -2.8
Cn1c(=O)n(CCOc2ccc(Cl)cc2Cl)c2ccccc21 | 28.0% | -8.8 | 22.9% | . | 23.9% | -0.7
COC(=O)c1[nH]c2cc(OC)ccc2c1NC(=O)CN1CCN(c2cccc(C)c2)C(C)C1 (stereo unspecified) | ? | 5.9 | 15.8µM* | 11.7µM* | 10.4µM* | 14.5
Cc1ccc(Cl)cc1N1CCN(C(=O)c2ccc(CS(=O)(=O)c3ccc(Br)cc3)o2)CC1 | -0.8%[46.1 µM] | . | ? | . | . | .
CCOc1ccc(/C=N/N2C(=O)C(CC(=O)Nc3ccc(F)cc3F)SC2=NC)cc1OC (stereo unspecified) | -8.1% | -18.0 | -2.8% | 11.7µM* | 11.7µM* | -2.0
CS(=O)(=O)N(CC(=O)NCc1ccccc1)c1ccc(Cl)cc1 | . | -3.0 | . | 8.4% | 0.0% | 3.3
O=C1Nc2ccc(NS(=O)(=O)c3cccs3)c3cccc1c23 | -10.4% | 9.2 | 6.2% | 7.1% | 10.4µM* | 12.1
Cn1c(=O)c2c(nc(CN3CCC(C(N)=O)CC3)n2Cc2c(F)cccc2Cl)n(C)c1=O | -12.9% | -5.3 | ? | ? | 10.4µM* | -2.9
CCOC(=O)c1c(O)c2ccccc2n(-c2ccccc2)c1=O | 11.7% | -9.7 | -21.4% | 13.3% | 3.8% | -2.2
O=C(c1ccccc1)c1ccc2cc(O)ccc2c1 | ? | 72.3* | ? | 29.9% | 42.1% | 35.1*
CCCN1CCN(CCCNC(=O)CCn2nc(-c3ccccc3)ccc2=O)CC1 | 7.1%[46.1 µM] | -12.8 | ? | 11.8% | ? | -1.3
O=C(/C=C/c1ccc(Cl)cc1Cl)Nc1cccc(S(=O)(=O)NC2=NCCC2)c1 | 14.6µM* | 43.8 | 13µM* | 217.7% | 170.5% | 13.9*
SMILES | Lassa entry inh | Shiga inhibitor | Marburg entry inh | Pf growth 48h | Pf growth 96h | CHX counter
COc1ccc(CCNC(=O)C(C)OC(=O)c2ccco2)cc1OC (stereo unspecified) | -16.6% | -9.2 | -1.5% | . | ? | -4.9
Cc1ccc(NC(=O)C(=O)NCC(c2cccnc2)N2CCOCC2)cc1Cl (stereo unspecified) | -29.8%[46.1 µM] | . | . | . | . | .
CCC1CCCCN1CCCNC(=O)CN1C(=O)c2cccnc2Oc2ccc(Cl)cc21 (stereo unspecified) | 20.5%[46.1 µM] | -8.4 | . | ? | -11.8% | -9.1
CC(C)COc1ccc(/C(=N/O)c2ccccc2)cc1 | -22.6% | 38.3 | 0.7% | . | -4.0% | 29.7*
NC(=S)N/N=C1\CCOc2ccc(Cl)cc21 | . | -7.7 | . | -9.8% | ? | -1.6
N=c1c(C(=O)NC2CCCC2)cc2c(=O)n3ccccc3nc2n1Cc1ccccc1 | . | -16.4 | . | ? | ? | -0.5
O=C(OCc1ccccn1)c1ccc(COc2ccc3ccccc3c2)o1 | . | 65.8* | . | 82.4% | 219.9% | 44.5*
COc1ccc(OC)c(NC(=O)CN(c2ccc(C(C)C)cc2)S(=O)(=O)c2c(C)noc2C)c1 | . | -5.0 | 1.5% | . | 10.4µM* | -4.3
O=S(=O)(c1ccc(F)cc1)N1CCN(C(=S)NCC2CCCO2)CC1 (stereo unspecified) | 6.0%[46.1 µM] | . | ? | 2.62µM* | 2.08µM* | .
CC1(C)C(CSc2nc3ccccc3[nH]2)C1(Cl)Cl (stereo unspecified) | ? | 72.4* | ? | 4.8% | ? | 26.9
COc1ccc(-c2nc(SCC(=O)c3ccc(Br)cc3)n[nH]2)cc1 | ? | . | -10.5%[46.1 µM] | . | . | .
Clc1ccc2c(c1)-c1nnc(Br)n1-c1ccccc1S2 | ? | -4.3 | ? | 10.4µM* | ? | -1.3
COc1ccc(C(=O)NCc2ccccn2)cc1 | 14.0% | 8.2 | 1.1%[46.1 µM] | 31.9% | -2.7% | 12.7
Cc1ccc(N2C(=O)C(Cl)=C(N3CCN(C)CC3)C2=O)c(C)c1 | 3.6% | 0.7 | 21.8% | ? | 2.62µM* | -2.5
CCOC(=O)C1(Cc2cccc(OC)c2)CCN(Cc2ccc(OC)c(O)c2)CC1 | . | -5.7 | . | ? | ? | -4.9
CCc1cccc2c(C(=O)CN3C(=O)NC(C)(c4cccc5ccccc45)C3=O)c[nH]c12 (stereo unspecified) | ? | 0.8 | ? | ? | 10.4µM* | 7.3
Cc1cccn2c(=O)c3cc(C(=O)NC4CCCCC4)c(=N)n(Cc4ccccc4)c3nc12 | ? | -16.8 | -15.7%[46.1 µM] | -4.5% | ? | -2.8
S=C(Sc1ccc(Cl)cc1)Sc1ccc(Cl)cc1 | . | 20.9 | . | 6.57µM* | ? | 20.9*
CCOc1ccc(NC(=O)c2cc3ccccc3cc2O)cc1 | . | 59.8* | . | 1.04µM* | 1.85µM* | 30.2*
O=C(COC(=O)c1ccc(S(=O)(=O)NCc2ccco2)cc1)Nc1ncc(Cl)cc1Cl | -6.4% | 7.9 | -13.8% | 2.8% | 8.0% | -3.8
CSCC[C@@H](C(=O)NCCCCCCCCCCC(=O)N1CCN(C(=O)OC(C)(C)C)CC1)n1cc(CCO)nn1 | . | . | . | 5.22µM* | 1.85µM* | .
